Data: PubChem BioAssay (Tox21)
Inconclusive results are not listed. Active and inactive are the calls of the source. Unless noted, calls follow the shape of the dose curve; as a rule, active = well fitted curve in the direction sought with a large enough effect in the repeat runs; inconclusive = weak or mixed curves; inactive = no such curve, though single readings can be large; an effect the other way counts as inactive or inconclusive.

Key:
[1] = qHTS assay for small molecule agonists of the p53 signaling pathway (AID 651631; calls by dose curve; also: nearly all actives have a fitted effect of over 15% in size)
Method in brief: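 Readout was fluorescence from the LiveBLAzer FRET substrate, applied for 2 h at room temperature after 16 h compound exposure at 37 °C. Cells were the p53RE-bla HCT-116 line, with beta-lactamase driven by p53 response elements.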

[2] = qHTS assay for small molecules that induce genotoxicity in human embryonic kidney cells expressing luciferase-tagged ATAD5 (AID 651632); also: nearly all actives have a fitted effect of over 15% in size
Method in brief: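 Cells were seeded at 2,000 per well, dosed with compound, and incubated 16 hr at 37C in 5% CO2. Luciferase activity was then quantified after a 30 min room-temperature incubation with Amplite.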

[3] = qHTS assay for small molecule agonists of the p53 signaling pathway - cell viability (AID 651633; calls by dose curve; also: series mostly up to about 83 µM; nearly all actives have a fitted effect of over 30% in size)
Method in brief: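 p53RE-bla cells, seeded at 4,000 per well and rested 5 h at 37 C/5% CO2, received compounds in DMSO for 16 h at 37 C. CellTiter-Glo was then added, and luminescence was read after 30 min at room temperature to gauge cytotoxicity.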

[4] = qHTS assay for small molecules that induce genotoxicity in human embryonic kidney cells expressing luciferase-tagged ATAD5 - cell viability (AID 651634; calls by dose curve; also: nearly all actives have a fitted effect of over 25% in size)
Method in brief: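 Cells (HEK293T, luciferase-tagged ATAD5) are seeded at 2,000 per well, dosed with compound or DMSO vehicle, and incubated 15.5 hr at 37C and 5% CO2. CellTiter-Fluor is added for 30 min before fluorescence is measured.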

[5] = qHTS assay for small molecule disruptors of the mitochondrial membrane potential - cell viability (AID 720634; calls by dose curve;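 also: human HepG2 liver cancer cells; series mostly up to about 83 µM; nearly all actives have a fitted effect of over 20% in size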)
Method in brief: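 Cytotoxicity was measured by ATP quantitation in HepG2 wells that had first been treated with compound for 1 hr and stained with m-MPI dye; CellTiter-Glo incubation was 30 min at room temperature.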

[6] = qHTS assay to test for compound auto fluorescence at 590 nm (red) in HepG2 cells (AID 720674)
Method in brief: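 Rose Bengal sodium served as the red fluorophore standard. HepG2 monolayers (overnight attachment, MEM with 10% FBS) were exposed to test compounds for 1 hr at 37 C and read at Ex 540/Em 590 nm.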

[7] = qHTS assay to test for compound auto fluorescence at 535 nm (green) in HepG2 cells (AID 720675)
[8] = qHTS assay to test for compound auto fluorescence at 460 nm (blue) in HEK293 cells (AID 720678)
Method in brief: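 HEK293, 2,000 cells/well, 10% dialyzed FBS; attach 4-5 hr 37C; pin compound or DMSO; o/n 37C/5% CO2; fluorescence 405/460 nm; triamterene-equivalent units.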

[9] = qHTS assay to test for compound auto fluorescence at 590 nm (red) in HEK293 cells (AID 720679)
Method in brief: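 Intensity at 540nm excitation and 590nm emission is reported as Rose Bengal sodium-equivalent autofluorescence. Measurements followed overnight exposure (37C, 5% CO2) of HEK293 cells, 2,000 per well, to 23 nL compound.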

[10] = qHTS assay to test for compound auto fluorescence at 535 nm (green) in HEK293 cells (AID 720680)
[11] = qHTS assay to test for compound auto fluorescence at 460 nm (blue) in HEK293 cell free culture (AID 720681)
Method in brief: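 Test compounds were pinned into cell-free culture medium (DMEM with 10% FBS) and fluorescence was read directly at Ex/Em 405/460 nm. Signals were expressed as fluorescence equivalents of triamterene, with DMSO vehicle as control.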

[12] = qHTS assay to test for compound auto fluorescence at 535 nm (green) in HEK293 cell free culture (AID 720682)
Method in brief: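 Compounds were pin-transferred into cell-free DMEM with 10% FBS, and green fluorescence was read at excitation 485 nm and emission 535 nm. Intensities were expressed as fluorescein-equivalent values.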

[13] = qHTS assay to test for compound auto fluorescence at 590 nm (red) in HEK293 cell free culture (AID 720683)
Method in brief: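 Tox21 10K library compounds were pinned into cell-free DMEM with 10% FBS and fluorescence was read at excitation 540 nm. Activity is expressed as Rose Bengal sodium equivalency.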

[14] = qHTS assay to test for compound auto fluorescence at 590 nm (red) in HepG2 cell free culture (AID 720684)
Method in brief: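 Ex 540 / Em 590 nm read of compound in cell-free MEM (10% FBS). Rose Bengal sodium reference.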

[15] = qHTS assay to test for compound auto fluorescence at 460 nm (blue) in HepG2 cell free culture (AID 720685)
Method in brief: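 Cell-free plates of MEM plus 10% FBS received 23 nL compound or DMSO vehicle; blue-channel (405/460 nm) intensity scored against triamterene as reference fluorophore.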

[16] = qHTS assay to test for compound auto fluorescence at 535 nm (green) in HepG2 cell free culture (AID 720686)
[17] = qHTS assay to test for compound auto fluorescence at 460 nm (blue) in HepG2 cells (AID 720687)
Method in brief: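 Cells (2,000/well in MEM with 10% FBS) attached overnight at 37 C, then were exposed to compound or DMSO for 1 hr at 37 C, 5% CO2. Fluorescence read at Ex/Em 405/460 nm, expressed as triamterene-equivalent signal.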

[18] = molecular target: Glucocorticoid receptor (Homo sapiens) (UniProt P04150); experiment: qHTS assay to identify small molecule agonists of the glucocorticoid receptor (GR) signaling pathway (AID 720691; active = well fitted activation curve with a large enough effect in the signal ratio in the repeat runs, not every such curve was filed as active; the % refers to the signal ratio)
Method in brief: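 Steps: seed GR-bla HeLa cells, incubate 4 h at 37 C/5% CO2; pin-transfer DMSO-dissolved compounds; incubate 18 h at 37 C; add LiveBLAzer B/G FRET substrate; after 2 h at room temperature, measure fluorescence.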

[19] = molecular target: Glucocorticoid receptor (Homo sapiens) (UniProt P04150); experiment: qHTS assay to identify small molecule antagonists of the glucocorticoid receptor (GR) signaling pathway (AID 720692; active = well fitted inhibition curve with a large enough effect in the signal ratio in the repeat runs, not every such curve was filed as active; the % refers to the signal ratio)
Method in brief: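 Antagonism was scored as loss of dexamethasone-driven (5 nM final) reporter signal in HeLa cells bearing a glucocorticoid response element–beta-lactamase construct, after 18 h compound exposure at 37 C and 2 h FRET substrate loading.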

[20] = qHTS assay for small molecule disruptors of the mitochondrial membrane potential (AID 720635)
Method in brief: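 HepG2 cells (2,000/well) attached overnight at 37C, then took compound for 1 hr at 37C, 5% CO2. Mito-MPS dye was added for 30 min; fluorescence was read at 490/535 nm (monomers) and 540/590 nm (aggregates).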
% is scaled to controls: 0 for no effect and ±100 for the full control effect.

Sequence of Glucocorticoid receptor (Homo sapiens) (P04150 whole entry, looked up): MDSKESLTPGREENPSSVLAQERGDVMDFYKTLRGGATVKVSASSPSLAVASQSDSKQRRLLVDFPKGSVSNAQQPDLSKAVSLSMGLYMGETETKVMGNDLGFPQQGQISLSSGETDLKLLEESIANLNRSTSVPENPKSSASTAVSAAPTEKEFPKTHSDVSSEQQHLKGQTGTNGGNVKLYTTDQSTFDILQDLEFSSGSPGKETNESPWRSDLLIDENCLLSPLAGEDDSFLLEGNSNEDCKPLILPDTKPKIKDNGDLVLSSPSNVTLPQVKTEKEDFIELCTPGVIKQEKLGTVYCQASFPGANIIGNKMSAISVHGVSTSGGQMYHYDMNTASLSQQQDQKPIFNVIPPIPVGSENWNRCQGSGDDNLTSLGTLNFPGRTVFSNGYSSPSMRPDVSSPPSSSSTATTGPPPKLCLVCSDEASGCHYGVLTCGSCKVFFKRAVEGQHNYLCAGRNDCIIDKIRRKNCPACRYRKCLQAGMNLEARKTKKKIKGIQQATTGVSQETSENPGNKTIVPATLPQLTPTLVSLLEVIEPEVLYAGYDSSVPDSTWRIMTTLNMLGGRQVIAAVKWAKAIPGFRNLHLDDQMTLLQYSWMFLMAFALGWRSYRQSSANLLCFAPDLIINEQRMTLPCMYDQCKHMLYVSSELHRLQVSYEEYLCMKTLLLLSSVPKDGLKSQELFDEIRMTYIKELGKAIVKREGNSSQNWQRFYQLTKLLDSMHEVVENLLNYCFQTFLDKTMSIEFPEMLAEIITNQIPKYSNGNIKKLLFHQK

CC1=C(C(=O)O)N2C(=O)[C@@H](NC(=O)[C@H](N)c3ccccc3)[C@H]2SC1
inactive: outcome [1] | outcome [2] | outcome [3] | Potency [4] | outcome [5] | outcome [6] | outcome [7] | outcome [8] | outcome [9] | outcome [10] | outcome [11] | outcome [12] | outcome [13] | outcome [14] | outcome [15] | outcome [16] | outcome [17] | Potency [18] | outcome [19]

CCCCCC/C=C/C(=O)OC
inactive: outcome [1] | outcome [2] | outcome [3] | Potency [4] | outcome [5] | outcome [6] | outcome [7] | outcome [8] | outcome [9] | outcome [10] | outcome [11] | outcome [12] | outcome [13] | outcome [14] | outcome [15] | outcome [16] | outcome [17] | Potency [18] | outcome [19]

CC(=O)c1cc(C)oc1C
inactive: outcome [1] | outcome [2] | outcome [3] | Potency [4] | outcome [5] | outcome [6] | outcome [7] | outcome [8] | outcome [9] | outcome [10] | outcome [12] | outcome [13] | outcome [14] | outcome [15] | outcome [16] | outcome [17] | Potency [18]

O=C(NCN1CCOCC1)c1cnccn1
inactive: outcome [1] | outcome [2] | outcome [3] | Potency [4] | outcome [5] | Potency [20] | outcome [6] | outcome [7] | outcome [8] | outcome [10] | outcome [11] | outcome [12] | outcome [13] | outcome [14] | outcome [15] | outcome [16] | outcome [17] | Potency [18]

C=CCCCCCCCCC(=O)OCCCC
inactive: outcome [1] | outcome [2] | outcome [3] | Potency [4] | outcome [5] | Potency [20] | outcome [6] | outcome [7] | outcome [8] | outcome [10] | outcome [11] | outcome [12] | outcome [13] | outcome [14] | outcome [15] | outcome [16] | outcome [17]

CCOc1cccc(N)c1
inactive: outcome [1] | outcome [2] | outcome [3] | Potency [4] | outcome [5] | Potency [20] | outcome [7] | outcome [8] | outcome [9] | outcome [10] | outcome [11] | outcome [12] | outcome [13] | outcome [14] | outcome [15] | outcome [16] | outcome [17]

O=C1c2ccccc2C(=O)c2cc(Cl)ccc21
inactive: activation [1] -4.52% [at 8.3 µM] | activation [2] 2.88% [at 8.08 µM] | activity change, negative = cytotoxicity [3] -10.5% [at 8.08 µM] | activity, negative = cytotoxicity [4] 10.7% [at 8.08 µM] | activity change, negative = cytotoxicity [5] 3.06% [at 8.08 µM] | fluorescence, relative to Rose Bengal [6] -0.0283% [at 3.72 µM] | fluorescence, % of fluorescein control [7] -0.0348% [at 3.72 µM] | fluorescence, % of triamterene [8] -0.0543% [at 3.72 µM] | fluorescence, % of fluorescent control [9] -0.785% [at 3.72 µM] | fluorescence, % of fluorescein [10] 0.0004% [at 3.72 µM] | activity change [12] -0.0107% [at 3.72 µM] | fluorescence, % of fluorescent control [13] -0.094% [at 3.72 µM] | fluorescence, % of Rose Bengal [14] -0.0228% [at 3.72 µM] | fluorescence, % of fluorescent control [15] -0.0625% [at 3.72 µM] | fluorescence, % of fluorescein control [16] -0.0292% [at 3.72 µM] | fluorescence, % of fluorescent control [17] -0.0186% [at 3.72 µM] | activation [18] -4.3% [at 6.9 µM]

CCCC(CC)c1ccccc1 (stereo not drawn)
inactive: outcome [1] | outcome [2] | outcome [3] | Potency [4] | outcome [5] | outcome [6] | outcome [7] | outcome [8] | outcome [9] | outcome [10] | outcome [11] | outcome [12] | outcome [13] | outcome [14] | outcome [15] | outcome [16] | outcome [17] | Potency [18] | outcome [19]
